± gives the standard deviation. In all, about 3,700 sequences were measured (“pre-steady-state target cleavage rate”: median about 0.02, highest 2% from about 0.23 on). The entries come from a sample that favours the highest values as a whole. Bounds are passed on as bounds.

The experiment concerns MILI (PIWIL2) piRISC loaded with Kctd7 piRNA (26 nt). Description: pre-steady-state target cleavage rate (min^-1); MIWI and MILI are mouse PIWI proteins and EfPiwi is from a freshwater sponge; tags in brackets are library labels; higher = faster piRNA-guided slicing of the target. Conditions: guide: Kctd7 piRNA 5'p-UGUUAAUCUCUCAGAGAAGGUGACAG; auxiliary factor: 500 nM mouse GTSF1. The protocol:
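Cleave-'n-Seq: a library of target RNAs (target site embedded in constant flanks, ACAGCATTCCGCGTTAGTGATATCCG... 5' flank; DNA-blocked outside the site) at 0.1 nM was incubated with 1 nM active mouse MILI or MIWI piRISC (synthetic 5'-monophosphorylated piRNA guide) with or without 500 nM mouse GTSF1 at 33 °C for 1 min to 16 h. Uncleaved targets were sequenced and normalised to non-target controls, and the pooled three trials were fitted to a burst-and-steady-state model to give the pre-steady-state cleavage rate (min^-1; k3 is constrained to at most 1e-4). Sequence is the target site only; target names encode pairing extent (gX:gY) and contiguous / 1-mismatch / 2-mismatch / bulge geometry. Fits with R² ≤ 0 are excluded.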
Turning to UAGUCUGUCACCUUCUCUGAGAGAUCAACA, the “pre-steady-state target cleavage rate” value is 0.114 ± 0.018.
As to UAGUGAGUCACCUUCUCUGAGAGAUUAAA, the “pre-steady-state target cleavage rate” value was determined as 0.202 ± 0.045.
UAGUGAGUCAGCUUCUCUGAGAGAUUUACA: the “pre-steady-state target cleavage rate” value came out at 0.1 ± 0.018.
With UAGUCUGUCACCUUCCUGAGAGAUUAACA the figure was 0.0844 ± 0.028; with UAGUGUGUCACCUUUCUGAGAGAUUAACA, 0.0596 ± 0.013.
The value for UAGUCUGUCACCUUCUCUGAGAGAAUUAACA was 0.32 ± 0.051.
UAGUCUGUCACCUUCUCUGAGAGAUGUAACA: the “pre-steady-state target cleavage rate” value is 0.211 ± 0.03.
For the sequence UAGUGACAGUCCUUCUCUGAGAGAUUAACCA, the “pre-steady-state target cleavage rate” value was found to be 0.0785 ± 0.0063.
On to UAGUGACAGUGCUUCUCUGAGAGAAUUAACA, for which the “pre-steady-state target cleavage rate” value turned out to be 0.0127 ± 0.0041.
The value for UAGUGACAGACCUUCUCUGUGAGAUAAACA was 0.0102 ± 0.0046; that for UAGUCUGUCACCUUCUCUGAGAGAUAUAACA was 0.235 ± 0.03.
On to UAGUGUGUCACCUUCUGUGUGAGAUUAACA, for which the “pre-steady-state target cleavage rate” value worked out at 0.0302 ± 0.004.
The value for UAGUCUGUCACCUUCUCUGAGAGAUUGACA was 0.246 ± 0.044; that for UAGUAUGUCACCUUCUCUGAGAGAUUAACA was 0.211 ± 0.019; that for UAGUGAGUCACCUUCACAGAGAGAUUAACA was 0.0664 ± 0.0081.
With UAGUGUGUCACCAUCUCUGAGAGAUUAUGA the figure was 0.0243 ± 0.0082; with UAGUGACACACCUUCUCUGAGAGAUCAACA, 0.0804 ± 0.024; with UAGUGACUCACCUUGCUCUGAGAGAUUAACA, 0.048 ± 0.016.
On to UAGUGAGUCACCUUCUUUGAGAGAUUAACA, for which the “pre-steady-state target cleavage rate” value was determined as 0.334 ± 0.029.
With UAGUGUGUCACCUUCUCUGAGAGCAUUAACA the figure was 0.17 ± 0.022; with UAGUGACUCACCUUCUCUGAGGGAUUAACA, 0.0864 ± 0.011; with UAGUGACUCACGUUCUCUGAGAGAUUUACA, 0.0554 ± 0.015.
With UAGUGACAGUGGAAGAGAGAGAGAUUGAACA the figure was less than 0.0001; with UAGUGAGUCACCUUCUCUGAGAGAUUAACCA, 0.219 ± 0.017; with UAGUGAGUCACCUUCUCUGUGAGAUAAACA, 0.0242 ± 0.0096.
UAGUCUGUCACCUUCUCUGAGAGAUUUAACA: the “pre-steady-state target cleavage rate” value stood at 0.245 ± 0.023.
With UAGUGAGUCACCUUCUCUGAGAGAAAAACA the figure was 0.0915 ± 0.023.
With “UAGUCUGUCACCUUCUCUGAGAGAUUAACU [g2:g26:cont:t1U]”, the “pre-steady-state target cleavage rate” value amounted to 0.244 ± 0.026.
UAGUGUGUCACCUUCUCUGAGAGAUUUAACA: the “pre-steady-state target cleavage rate” value stood at 0.391 ± 0.052.
With UAGUGACAGUGGAAGAGUGAGGAGAUUAACA, the “pre-steady-state target cleavage rate” value was less than 0.0001.
The value for UAGUCUGUCACCUUGUCUGAGAGAUUAACA was 0.133 ± 0.016; that for UAGUCUGUCACCUACUCUGAGAGAAUAACA was 0.0882 ± 0.017.
The value for UAGUGACUCACCUUCUCUGAGAGUUUAACA was 0.118 ± 0.028.
For UAGUGACACACCUUCUCUGAGAGAAAUACA, the “pre-steady-state target cleavage rate” value is 0.0296 ± 0.013.
On to UAGUGAGUCACCUUCUCUGAGAGGUUAACA, for which the “pre-steady-state target cleavage rate” value is 0.142 ± 0.019.
With UAGUGGGUCACCUUCUCUGAGAGAUUAACA the figure was 0.175 ± 0.01.
With UAGUGAGUCACCUUCUCUCAGAGUUUAACA the figure was 0.0248 ± 0.0099; with UAGUCUGUCACCUCUCUCUGAGAGAUUAACA, 0.164 ± 0.015; with UAGUGAGUCACCUUCUCUGAGAGUAUAACA, 0.144 ± 0.057.
For the sequence UAGUGUGUCACCUUCUCUGAGAGAUUAAUA, the “pre-steady-state target cleavage rate” value is 0.236 ± 0.037.
The value for UAGUGUGACACCUUCUGUGAGAGAUUAACA was 0.123 ± 0.015; that for UAGUGACUCACCUUCUCGAGAGAUUAACA was 0.02 ± 0.0065.
As to UAGUGACUCACCUUCUCUGAGAGCAUUAACA, the “pre-steady-state target cleavage rate” value is 0.144 ± 0.016.
The value for UAGUGUGUCACCUACUCUGAGAGAUUUACA was 0.25 ± 0.052.
On to UAGUCUGUCAGCUUCACUGAGAGAUUAACA, for which the “pre-steady-state target cleavage rate” value came to 0.0681 ± 0.0072.
With UAGUGACAGACCUUCUGUGAGAGAUUAACA the figure was 0.087 ± 0.012.
The value for UAGUGUGCUCACCUUCUCUGAGAGAUUAACA was 0.205 ± 0.013.
The value for UAGUGAGUCACCUUCUCUGAGAGCUUAACA was 0.155 ± 0.026.
As for UAGUGAGUCACCUUCUCUGAGAGAUAUACA, the “pre-steady-state target cleavage rate” value was found to be 0.0915 ± 0.025.
With UAGUGACAGUCCUUCUCUGAUGAGAUUAACA, the “pre-steady-state target cleavage rate” value amounted to 0.00278 ± 0.0025.
On to UAGUGUGUCACCUUCUCUGAGAGAUUCAACA, for which the “pre-steady-state target cleavage rate” value was determined as 0.219 ± 0.038.
On to UAGUGUGUCACCUACACUGAGAGAUUAACA, for which the “pre-steady-state target cleavage rate” value was determined as 0.15 ± 0.011.
As for UAGUCUGUCACCUUCUCUGAGAGAUUAAAA, the “pre-steady-state target cleavage rate” value worked out at 0.12 ± 0.031.
The value for UAGUCUGUCACCUUCUCCGAGAGAUUAACA was 0.21 ± 0.038; that for UAGUGACACACGAUCUCUGAGAGAUUAACA was 0.0352 ± 0.0045.
With UAGUGACUCACCUUGUCUGAGACAUUAACA the figure was 0.0647 ± 0.011.
With UAGUGAGUCACCUUCUCUGAGAGAUAACA the figure was 0.107 ± 0.038.
As to UAGUGACACAGGUUCUCUGAGAGAUUAACA, the “pre-steady-state target cleavage rate” value stood at 0.0267 ± 0.0054.
With UAGUGACAGUCCUUCUAUGAGAGAUUAACA the figure was 0.0377 ± 0.013; with UAGUGUGUCACCUUCUCUGAGAGUAUAACA, 0.181 ± 0.072; with UAGUGAGUCACCUUCUCUGAGAGAUUCAACA, 0.279 ± 0.054.
Regarding UAGUGAGUACCUUCUCUGAGAGAUUAACA, the “pre-steady-state target cleavage rate” value was 0.113 ± 0.014.
Regarding “UAGUGUGUCACCUUCUCUGAGAGAUUAACC [g2:g25:cont:t1C]”, the “pre-steady-state target cleavage rate” value came to 0.202 ± 0.014.
The value for “UAGUGUGUCACCUUCUCUGAGAGAUUAACA [g2:g25:cont:t1A]” was 0.216 ± 0.015.
With UAGUCAGUCACCUUCUCUGAGAGUUUAACA the figure was 0.261 ± 0.041; with UAGUGACACACCAUCUCUGAGAGAUUAUGA, 0.00752 ± 0.0041; with UAGUGACAGUGGAAGUCUGAGAGUUAAACA, less than 0.0001.
With UAGUGUGUCACCUUCUCUGAGAGUUAACA the figure was 0.194 ± 0.055; with UAGUGUGUCACCUUCUCAGAGACAUUAACA, 0.117 ± 0.025.
As for UAGUGAGUGACCUUCUCUGAGAGAUUAACA, the “pre-steady-state target cleavage rate” value was determined as 0.157 ± 0.0097.
For UAGUGACAGACCUUCUCUGAGAGGUUAACA, the “pre-steady-state target cleavage rate” value came to 0.221 ± 0.058.
For the sequence UAGUGUGUCAGGUUCUCUGAGAGAUUAUGA, the “pre-steady-state target cleavage rate” value was 0.00789 ± 0.0035.
As to UAGUCUCUCACCUUGUCUGAGAGAUUAACA, the “pre-steady-state target cleavage rate” value is 0.0068 ± 0.0039.
The value for UAGUGUGUCACCCUUCUCUGAGAGAUUAACA was 0.104 ± 0.016; that for UAGUGUGUCACCUACUCUGAGAGAUUUUGA was 0.0414 ± 0.016; that for UAGUGAGUCACCUUCUCUGAGAGAUGUAACA was 0.312 ± 0.047.
With UAGUGAGUCACCUUCUCUGAGAGAUUAAUCA the figure was 0.292 ± 0.053.
The value for UAGUGACACAGCUUCUCUGUGAGAUUAACA was 0.0271 ± 0.0057; that for UAGUGUGUCACCUUCUCUGAGAGAUUAACCA was 0.236 ± 0.021; that for UAGUGAGUCACCUUCUCUGACAGUUUAACA was 0.0134 ± 0.0052.
Regarding UAGUCUGUCACCUUCUCUGAGAGAUUACACA, the “pre-steady-state target cleavage rate” value was 0.153 ± 0.022.
The value for UAGUCUUCACCUUCUCUGAGAGAUUAACA was 0.213 ± 0.019.

The record behind these values is the supplement of paper PMC10338343.
